Test results: PubChem BioAssay (NCATS)
Inconclusive results are not listed. Unmarked numbers belong to inactive results. Activity calls are given as the source filed them. Unless noted, calls come from the whole dose curve.

Target: Glucocorticoid receptor (Homo sapiens) (UniProt P04150)
Experiment: qHTS assay for small molecule agonists of glucocorticoid receptor signaling (AID 588532; active = well fitted curve in the direction sought with a large enough effect in the signal ratio, with a control signal flat; the % refers to the signal ratio;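 note: 100% = dexamethasone at 0.1 µM and 0% = DMSO only wells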)
Details: HeLa MMTV-bla, beta-lactamase ratio, agonist, 18 h; hits give high values; percent of dexamethasone control, DMSO zero
Outline: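 MMTV-bla HeLa beta-lactamase reporter cells in 1% charcoal/dextran FBS medium, compounds up to 92 uM for 18 h at 37 C, CCF4 readout; normalized to 0.1 uM dexamethasone (100%), EC50 and efficacy from Hill fits.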

Chain of Glucocorticoid receptor (Homo sapiens) (P04150 whole entry, looked up): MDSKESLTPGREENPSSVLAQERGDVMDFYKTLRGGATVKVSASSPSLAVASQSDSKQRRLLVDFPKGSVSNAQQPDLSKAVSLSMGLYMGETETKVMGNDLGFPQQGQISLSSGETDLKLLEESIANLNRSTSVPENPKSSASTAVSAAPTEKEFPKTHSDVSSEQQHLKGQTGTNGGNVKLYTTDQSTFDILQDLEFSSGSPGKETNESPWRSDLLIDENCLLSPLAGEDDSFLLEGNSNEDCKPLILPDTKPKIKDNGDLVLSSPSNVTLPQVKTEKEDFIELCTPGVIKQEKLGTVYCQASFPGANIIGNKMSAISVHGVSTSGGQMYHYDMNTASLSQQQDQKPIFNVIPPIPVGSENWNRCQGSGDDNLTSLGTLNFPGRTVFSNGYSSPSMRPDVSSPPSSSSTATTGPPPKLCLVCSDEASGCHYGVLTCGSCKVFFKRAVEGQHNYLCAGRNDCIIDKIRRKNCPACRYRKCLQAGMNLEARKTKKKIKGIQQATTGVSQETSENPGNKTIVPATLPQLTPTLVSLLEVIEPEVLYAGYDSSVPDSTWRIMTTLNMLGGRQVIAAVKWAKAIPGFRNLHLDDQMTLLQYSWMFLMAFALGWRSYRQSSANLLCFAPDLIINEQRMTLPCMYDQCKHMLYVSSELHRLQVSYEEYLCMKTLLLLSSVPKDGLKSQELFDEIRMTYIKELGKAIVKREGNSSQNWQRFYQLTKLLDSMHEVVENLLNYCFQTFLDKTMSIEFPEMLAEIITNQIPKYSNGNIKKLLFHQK

Compared with `CCOP(=S)(OCC)Oc1ccc2c(C)c(Cl)c(=O)oc2c1`, `O=C1c2ccccc2C(=O)C1C(=O)C(c1ccccc1)c1ccccc1` is lower in activation: -1.75% for the first, -2.9% for the second.

Compared with `Nc1ccccc1`, `CCCC(C)(COC(N)=O)COC(N)=O` is lower in activation: -2.91% for the first, -13.9% for the second.

Target: Peroxisome proliferator-activated receptor delta (Homo sapiens) (UniProt Q03181)
Experiment: qHTS assay for small molecule agonists of peroxisome proliferator-activated receptor delta signaling (AID 588534);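 note: 0% = DMSO basal wells and 100% = positive control agonist at 10 µM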
Details: HEK293T PPARdelta-UAS-bla, beta-lactamase ratio, 18 h; series mostly up to 76.7 µM; activation: at the top concentration
Outline: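 Reporter cells were plated and held 5 hrs at 37 C before compounds were added. After 18 hrs at 37 C, CCF4 dye was loaded for 2 hrs at RT and fluorescence measured.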

Chain of Peroxisome proliferator-activated receptor delta (Homo sapiens) (Q03181 whole entry, looked up): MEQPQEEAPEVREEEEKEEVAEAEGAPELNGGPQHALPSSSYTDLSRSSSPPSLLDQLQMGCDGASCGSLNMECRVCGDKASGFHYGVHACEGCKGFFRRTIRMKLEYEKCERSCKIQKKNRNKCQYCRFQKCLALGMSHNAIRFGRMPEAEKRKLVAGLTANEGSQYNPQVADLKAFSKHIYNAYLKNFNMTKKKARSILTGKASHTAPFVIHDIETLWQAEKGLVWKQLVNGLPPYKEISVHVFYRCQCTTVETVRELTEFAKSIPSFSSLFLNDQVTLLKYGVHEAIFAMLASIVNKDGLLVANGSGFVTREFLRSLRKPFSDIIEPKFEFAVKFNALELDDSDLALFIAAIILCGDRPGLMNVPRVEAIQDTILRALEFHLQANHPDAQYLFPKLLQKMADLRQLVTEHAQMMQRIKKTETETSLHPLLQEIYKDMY

With `CCCCOC(=O)c1ccc(O)cc1` the outcome was “inactive”.
In the case of `Cc1noc(NS(=O)(=O)c2ccc(N)cc2)c1C`, the outcome is reported as “inactive”.
In the case of `NCCNCCNCCNCCN`, the outcome is reported as “inactive”.
For `C=CCc1ccc(O)c(OC)c1`, the outcome was “inactive”.
In the case of `COc1c2occc2cc2ccc(=O)oc12`, the outcome is reported as “inactive”.
With `NC(=O)N1c2ccccc2C=Cc2ccccc21` the outcome was “inactive”.

First: O=C(O)/C=C\C(=O)O
Second: O=C(O)CCCCC(=O)O
The “activation” value of the first is higher: 7.55% for the first, 3.39% for the second.

Going from `S=P(N1CC1)(N1CC1)N1CC1` to `CCOP(=S)(OCC)Oc1ccc2c(C)c(Cl)c(=O)oc2c1`, the “activation” value falls from 1.07% to -10.2%.

Going from `CCCCCCCCCCCCCCCCCCO` to `CCCCCCCCCCCCCCCCO`, the “activation” value rises from -0.46% to 0.111%.

First: CO/N=C(/C(=O)N[C@@H]1C(=O)N2C(C(=O)O)=C(COC(N)=O)CS[C@H]12)c1ccco1
Second: COC(=O)c1ccc(O)cc1
The “activation” value of the first is higher: 0.209% for the first, -3.13% for the second.

Compared with `CCCCCCCCCCCCCCCC(=O)OC(C)C`, `CCCCCCCC(=O)OCC(COC(=O)CCCCCCC)OC(=O)CCCCCCC` is lower in “activation” value: -1.12% for the first, -2.47% for the second.

First: CCCCOC(=O)c1ccc(N)cc1
Second: COc1ccc(O)cc1
The “activation” value of the first is lower: 0.69% for the first, 2.95% for the second.

First: Cc1nnc(NS(=O)(=O)c2ccc(N)cc2)s1
Second: NC(=O)c1ccccc1O
The “activation” value of the first is lower: -0.793% for the first, 3.83% for the second.

First: Cc1cc(=O)[nH]c(=S)[nH]1
Second: Cc1cc(O)cc(C)c1Cl
The “activation” value of the first is lower: 1.21% for the first, 6.09% for the second.

`Cn1c(=O)c2[nH]cnc2n(C)c1=O` was tested, and the “activation” value was 5.3%.
